Data reported in PubChem BioAssay AID1159580 (chemical genetic matrix, 2015).
Screen size: about 5,500 compounds; about 2,000 (36%) were called active. Another 18% or so got no clear call; they are omitted. Cut-off read from the data, not from the text of the source: active = normalized growth mostly below about 0.91 (no sharp cut-off); inconclusive = no clear call, values can overlap the other calls; inactive = mostly above about 0.92. This is one part of the list.

Experiment: chemical genetic growth profiling, strain panel (AID 1159580);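 note: tested at 20 µM; growth read once vehicle control cultures reached saturation at 30 °C; 1 = growth at the plate median or of vehicle wells; lower values mean less growth of the strain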
Conditions: S. cerevisiae deletion strains, growth OD

Measured: normalized growth

CC[N+](CC)(CC)CC
inactive: locus YAL040C, strain CLN3, hits give low values 1.02 | locus YCL061C, strain MRC1 (second series), hits give low values 1 | locus YDR363W, strain ESC2, hits give low values 0.99 | locus YER002W, strain NOP16, hits give low values 0.989 | locus YGR078C, strain PAC10, hits give low values 1 | locus YGR229C, strain SMI1, hits give low values 1.02 | locus YJR075W, strain HOC1, hits give low values 1.02 | locus YMR263W, strain SAP30, hits give low values 0.994 | locus YMR307W, strain GAS1, hits give low values 0.991 | locus YNL153C, strain GIM3, hits give low values 0.986 | locus YNL175C, strain NOP13, hits give low values 0.981 | locus YNL197C, strain WHI3, hits give low values 1.01 | locus YNL224C, strain SQS1, hits give low values 0.997 | locus YOR083W, strain WHI5 (second series), hits give low values 0.999

C=CC[C@]1(O)CCC2C3CCC4=CC(=O)CCC4=C3C=C[C@@]21C (some centres undefined)
inactive: locus YAL021C, strain ccr4, hits give low values 0.989 | locus YAL026C, strain drs2, hits give low values 0.975 | locus YAL030W, strain snc1, hits give low values 0.994 | locus YBL061C, strain skt5, hits give low values 0.989 | locus YBR009C, strain hhf1, hits give low values 0.988 | locus YBR023C, strain chs3, hits give low values 0.986 | locus YBR171W, strain sec66, hits give low values 0.975 | locus YBR231C, strain swc5, hits give low values 0.988 | locus YBR279W, strain paf1, hits give low values 0.996 | locus YCL011C, strain gbp2, hits give low values 1.01 | locus YCL016C, strain dcc1, hits give low values 0.998 | locus YCL061C, strain MRC1, hits give low values 0.998 | locus YCL069W, strain vba3, hits give low values 0.999 | locus YCR088W, strain abp1, hits give low values 0.987 | locus YDL005C, strain med2, hits give low values 0.996 | locus YDL040C, strain nat1, hits give low values 0.991 | locus YDR001C, strain nth1, hits give low values 0.995 | locus YDR069C, strain doa4, hits give low values 0.996 | locus YDR159W, strain sac3, hits give low values 0.997 | locus YDR195W, strain ref2 1.05 | locus YDR297W, strain sur2, hits give low values 0.985 | locus YDR334W, strain swr1, hits give low values 0.997 | locus YDR335W, strain msn5, hits give low values 1.01 | locus YEL003W, strain gim4, hits give low values 0.992 | locus YEL037C, strain rad23, hits give low values 0.995 | locus YEL061C, strain CIN8 (second series), hits give low values 0.993 | locus YER015W, strain faa2, hits give low values 0.997 | locus YER016W, strain bim1, hits give low values 0.996 | locus YER111C, strain swi4, hits give low values 0.998 | locus YFR010W, strain ubp6, hits give low values 1.01 | locus YGL167C, strain pmr1, hits give low values 0.992 | locus YGL173C, strain kem1, hits give low values 0.99 | locus YGL227W, strain vid30, hits give low values 0.995 | locus YGL240W, strain doc1, hits give low values 0.989 | locus YGL253W, strain hxk2, hits give low values 0.985 | locus YHR013C, strain ard1, hits give low values 0.935 | locus YHR027C, strain rpn1, hits give low values 0.996 | locus YHR030C, strain SLT2, hits give low values 0.992 | locus YHR079C, strain IRE1, hits give low values 1 | locus YHR142W, strain chs7, hits give low values 0.944 | locus YJL092W, strain hpr5, hits give low values 0.984 | locus YJL095W, strain BCK1 (second series), hits give low values 1 | locus YJL095W, strain BCK1, hits give low values 0.909 | locus YJL115W, strain asf1, hits give low values 0.991 | locus YJL129C, strain trk1, hits give low values 0.91 | locus YJL154C, strain vps35, hits give low values 0.995 | locus YJL164C, strain tpk1, hits give low values 1 | locus YJL166W, strain qcr8, hits give low values 0.982 | locus YJL187C, strain SWE1, hits give low values 0.993 | locus YJR066W, strain TOR1, hits give low values 0.946 | locus YKL160W, strain elf1, hits give low values 0.984 | locus YKR026C, strain gcn3, hits give low values 0.977 | locus YKR091W, strain srl3, hits give low values 0.996 | locus YLL001W, strain dnm1, hits give low values 1 | locus YLL026W, hits give low values 0.995 | locus YLL041C, strain sdh2, hits give low values 0.991 | locus YLR027C, strain aat2, hits give low values 1 | locus YLR113W, strain HOG1, hits give low values 0.884 | locus YLR221C, strain rsa3, hits give low values 0.986 | locus YLR258W, strain gsy2, hits give low values 0.991 | locus YLR342W, strain FKS1, hits give low values 0.969 | locus YLR357W, strain rsc2, hits give low values 0.999 | locus YLR370C, strain arc18, hits give low values 0.982 | locus YLR384C, strain iki3, hits give low values 1 | locus YML120C, strain ndi1, hits give low values 0.98 | locus YMR058W, strain fet3, hits give low values 0.993 | locus YMR125W, strain sto1, hits give low values 1 | locus YMR129W, hits give low values 0.993 | locus YMR205C, strain PFK2, hits give low values 0.895 | locus YMR231W, strain pep5, hits give low values 0.995 | locus YNL183C, strain NPR1, hits give low values 0.93 | locus YNL209W, strain ssb2, hits give low values 1 | locus YNL248C, strain rpa49, hits give low values 1.01 | locus YNL322C, strain KRE1 (second series), hits give low values 0.999 | locus YNR049C, strain mso1, hits give low values 0.997 | locus YOR001W, strain rrp6, hits give low values 0.99 | locus YOR070C, strain gyp1, hits give low values 0.982 | locus YOR080W, strain dia2, hits give low values 0.998 | locus YOR083W, strain WHI5, hits give low values 0.994 | locus YOR106W, strain vam3, hits give low values 1.01 | locus YOR231W, strain MKK1, hits give low values 0.985 | locus YOR265W, strain rbl2, hits give low values 0.998 | locus YOR270C, strain vph1, hits give low values 0.872 | locus YOR290C, strain snf2, hits give low values 0.953 | locus YPL051W, strain arl3, hits give low values 0.988 | locus YPL078C, strain atp4, hits give low values 1.02 | locus YPL106C, strain sse1, hits give low values 1.04 | locus YPL240C, strain hsp82, hits give low values 0.991 | locus YPL256C, strain CLN2, hits give low values 0.993
active: locus YDR137W, strain rgp1, hits give low values 0.806 | locus YDR392W, strain spt3, hits give low values 0.551 | locus YER155C, strain BEM2 (second series), hits give low values 0.815 | locus YLR262C, strain YPT6 (second series), hits give low values 0.804 | locus YLR320W, strain mms22, hits give low values 0.838 | locus YNL071W, strain lat1, hits give low values 0.817
